Compound activity as filed in PubChem BioAssay.
Shown are actives, neighbours in structure and some others; about 3% of the full set was active somewhere.
ClpP mod: qHTS Assay for Activators of ClpP; 340,000 compounds, 1.9% hits; Potency, µM (titrated, usually from 57.5 µM), inactives show top-dose activity change, negative = active; ATP-dependent Clp protease proteolytic subunit (Bacillus subtilis (strain 168)), P80244; AID 651965, 2013; purified B. subtilis ClpP, FRET peptide cleavage, 20 min; active = well fitted falling curve with a large enough effect; inconclusive = small, poorly fitted or top-dose-only effect; inactive = no such curve, though single readings can be large or run the other way; also: potency is read from the fitted curve at half-maximal effect; the source files actives as falling curves though it sought activators and does not explain the sign; nearly all actives have a fitted effect of over 65% in size
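Purified B. subtilis ClpP, 10 microg/mL final in Tris/HCl pH8 with KCl, BSA, glycerol and Tween-20, cleaved an Abz/nitrotyrosine-quenched decapeptide. Fluorescence (ex 320, em 430) was read at 0 and 20 min at room temperature. Delta was normalized to 5.8 microM ADEP and DMSO/no-enzyme controls.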
12-LOX inh: blocks human arachidonate 12S-lipoxygenase | purified 12hLO, xylenol orange hydroperoxide absorbance | 580,000 compounds, 1.1% hits | P18054 | Potency, µM (doses to about 108 µM), without a hit: top-dose activity change, negative = inhibition, most hits filed as inhibitors; active = well fitted inhibition curve with a large enough effect; inconclusive = small, poorly fitted or top-dose-only effect, or another doubt; inactive = no such curve, though single readings can be large or run the other way; also: potency is read from the fitted curve at half-maximal effect; % is scaled to controls: 0 for no effect and ±100 for the full control effect
Target sequence (P18054 whole entry, looked up): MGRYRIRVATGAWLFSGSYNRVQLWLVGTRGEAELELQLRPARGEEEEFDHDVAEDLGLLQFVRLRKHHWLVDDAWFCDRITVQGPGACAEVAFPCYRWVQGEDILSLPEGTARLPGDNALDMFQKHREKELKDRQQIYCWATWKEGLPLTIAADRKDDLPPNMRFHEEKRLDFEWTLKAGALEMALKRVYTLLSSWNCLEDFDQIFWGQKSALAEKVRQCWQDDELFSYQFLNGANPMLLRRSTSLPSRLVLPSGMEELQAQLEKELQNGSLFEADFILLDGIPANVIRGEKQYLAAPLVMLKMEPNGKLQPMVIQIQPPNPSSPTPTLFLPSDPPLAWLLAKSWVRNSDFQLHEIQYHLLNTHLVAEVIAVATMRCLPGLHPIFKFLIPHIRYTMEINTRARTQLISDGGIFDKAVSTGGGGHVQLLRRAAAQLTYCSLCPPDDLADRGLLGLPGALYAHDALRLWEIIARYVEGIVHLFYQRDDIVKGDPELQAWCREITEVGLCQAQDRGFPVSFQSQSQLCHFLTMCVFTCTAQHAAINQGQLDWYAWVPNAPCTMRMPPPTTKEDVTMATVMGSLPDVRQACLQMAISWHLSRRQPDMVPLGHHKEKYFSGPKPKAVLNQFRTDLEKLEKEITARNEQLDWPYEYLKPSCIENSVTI
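Hydroperoxide product was detected by ferrous iron/xylenol orange as the 573 to 405 nm absorbance ratio. Arachidonic acid at 40 uM (final) was turned over for 30 min at room temperature by 150 nM human 12hLO, pH 7.0 Hepes buffer, after 15 min compound preincubation.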
KCNH2 WT inh: KCNH2 (human, wildtype) channel inhibition. 340,000 compounds, 0.37% hits. activity change, % at 1.84 µM. U2OS, BacMam KCNH2, thallium flux FluxOr; stronger effect = lower value. Q12809;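 active = maximum activity change below -70%; inconclusive = maximum activity change between -70% and -50%; inactive = maximum activity change above -50%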; also: % is scaled to controls: 0 for no effect and ±100 for the full control effect
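U2OS cells transduced with wild-type KCNH2 virus are loaded with FluxOr dye for 45 min, and thallium flux is measured in kinetic reads before and after stimulation buffer. Rate constants are normalized to DMSO controls.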
LDHA inh: LDHA (human) enzyme inhibition; P00338; purified LDHA, NADH/diaphorase-resazurin fluorescence; stronger effect = lower value; activity change, % (values are at about 110 or 230 µM); 480,000 compounds, 0.15% hits; AID 1347041; in the data active = activity change below about -30%; inconclusive = mostly about -25% to -30%;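 also: plate controls were DMSO wells for no effect and wells without enzyme for full effect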
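LDH5 2 nM; NADH 0.06 mM, pyruvate 0.2 mM; 200 mM Tris pH 7.4, EDTA, Tween-20; 5 min RT. Detection: diaphorase 0.133 mg/mL + resazurin 37 µM, fluorescence ex540/em590 at 0 and 20 min; normalized to enzyme-free and DMSO wells.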
BCR signal inh: blocks chronic active B-cell receptor signaling; ABC-DLBCL IkBa-CBG/CBR reporter, luminescence ratio, 4 h; 340,000 compounds, 0.05% hits; Potency, µM (top dose mostly 46.1 µM), without a hit: at the top dose activity change, negative = inhibition, hits mostly inhibitors; active = well fitted inhibition curve with a large enough effect in the signal ratio, with a control signal flat, not every such curve was filed as active; inconclusive = small, poorly fitted or top-dose-only effect, or effect the other way, or a change in a side signal; the % refers to the signal ratio;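 also: potency is read from the fitted curve at half-maximal effect; plate controls were basal doxycycline-induced cells for no effect and cells given 10 µM MG132 for full effect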
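Concentration-response series (up to 46 uM) were applied to TMD8 dual-reporter cells for 4 h at 37C with doxycycline. Green/red ratio, after filter-overlap correction, defined %Activity; red signal alone was normalised to basal cells and zero luminescence.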
KCNH2 3.1 inh: blocks the human KCNH2 3.1 channel isoform. activity change, % (tested at about 1.8 µM). U2OS KCNH2 3.1, thallium flux FluxOr; stronger effect = lower value. AID 720553. 340,000 compounds, 0.95% hits;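 active = maximum activity change below -70%; inconclusive = maximum activity change from -70% to -50%; inactive = maximum activity change above -50%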;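 also: thallium influx rate constant from kinetic fluorescence after stimulation buffer; % is scaled to controls: 0 for no effect and ±100 for the full control effect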
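Steps: virus added to U2OS suspension (4 h, RT, dark); medium with 10% FBS added, cells plated, 37 C overnight; FluxOr/Red40 loading buffer 45 min RT; stimulation buffer, 2 min kinetic read; rate constant normalized.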
* marks the source's active call; other numbers are inactive results; ? = inconclusive; . = no result given; [ ] = another dose, or the depositor's remark.

SMILES	ClpP mod	12-LOX inh	KCNH2 WT inh	LDHA inh	BCR signal inh	KCNH2 3.1 inh
COc1ccc(CCC(=O)NNC(=O)c2cc(Cl)ccc2OC)cc1	.	5.2%	3.0	-2.2	-16.5%	0.4
CCCCC1=CC2=CC(=O)C(C)(OC(=O)C3CCCC3)C(=O)C2=CO1 (stereo not drawn)	6.7%	15.8µM*	-18.2	8.6	0.8%	1.7
CNC(=O)NC(=O)CSc1nnc(-c2ccncc2)n1CC(F)(F)F	.	?	.	-9.8	.	.
CCOc1ccc(NC(=O)COC(=O)COc2ccc(C3SCCCS3)cc2)cc1OCC	.	5.6%	.	10.7	.	.
CCN(CC)c1ccc(/C=N/NC(=O)c2c[nH]c3ccccc23)cc1	31.6µM*	-18.5%	-4.0	-1.0	-16.0%	0.2
O=C(c1ccc(C(F)(F)F)cc1)N1CCC(n2c(=O)[nH]c3ccccc32)CC1	.	0.1%	.	.	.	.
CC(=O)c1ccccc1OCCOCCOCCOc1ccccc1C(C)=O	0.891µM*	4.6%	-7.3	-2.9	13.0%	3.0
CCCCNC(=S)NNC(=O)CCn1cc(C)cn1	0.9%	23.0%	-10.2	-2.6	?	3.3
COc1ccc(-c2cc3ccccc3n2CC(O)CN2CCCCC2)cc1 (stereo not drawn)	3.2%	?	-1.2	-9.4	-13.8%	-14.6
Cc1ccc(Cc2c(-c3ccco3)nc3c(C)cc(Br)cn23)cc1	-7.6%	14.1µM*	.	1.6	.	.
CC(NC(=O)C1CCN(c2cc(C(F)(F)F)ncn2)CC1)c1ccccc1 (stereo not drawn)	.	44.7µM*	.	.	.	.
O=C(c1coc(=O)c(Br)c1)N1CCC(C(O)(c2ccccc2)c2ccccc2)CC1	?	-6.7%	-3.8	-5.8	-3.8%	-9.7
O=C(Nc1cccc(Br)c1)c1ccccc1OCC1CCCO1 (stereo not drawn)	.	-2.1%	.	-3.9	.	.
COC(=O)c1ccn(C(=O)c2ccc(Cl)cc2)n1	28.2µM*	-21.4%	1.1	0.4	.	-3.9
COCCN(CCOC)Cc1cc(=O)oc2cc(C)c(Cl)cc12	-13.8%	44.7µM*	.	-8.4	.	.
Cc1ccc(Nc2nc(N)nc(CN3CCN(c4ccccc4F)CC3)n2)cc1	-0.7%	?	25.2	-1.7	-5.5%	-86.3*
O=C(O)CNS(=O)(=O)c1cc(C(=O)O)ccc1C(=O)O	.	?	.	5.9	.	.
CC(C)c1ccc(OCCCCN2CCCCC2)cc1	.	0.0%	28.1	-16.6	-0.7%	?
C=CCc1ccc(OCC(O)CN2CCN(c3ccccc3OC)CC2)c(OC)c1 (stereo not drawn)	-0.8%	?	-5.3	-1.9	-13.2%	-7.9
COc1ccc(-c2nnc(-c3cccs3)o2)cc1OC	31.6µM*	5.7%	-18.7	-0.9	?	14.4
CCOC(=O)C1(CCc2ccccc2)CCN(Cc2cccc3nccnc23)CC1	-2.5%	-1.2%	-33.8	0.7	-15.6%	-99.2*
Cc1cccn2c(=O)c3cc(C(=O)NC4CCCCC4)c(=N)n(CCN4CCOCC4)c3nc12	3.8%	-0.3%	-8.0	-0.4	?	6.2
CCCNC(=O)c1ccc(OC(C)C)cc1	.	?	.	-0.8	.	.
CN(C)c1oc(/C=C/c2ccccc2)nc1C#N	-46.3%	13.4%	-261.8*	-7.2	?	-25.0
OC1CCOC2(CCN(Cc3ccc4c(c3)CCO4)CC2)C1 (stereo not drawn)	.	44.1%	.	.	.	.
SMILES	ClpP mod	12-LOX inh	KCNH2 WT inh	LDHA inh	BCR signal inh	KCNH2 3.1 inh
CCCC(=O)Nc1nnc(-c2cccc(OCC)c2)s1	28.2µM*	0.0%[57.4 µM]	10.4	-5.2	2.3%	5.2
CCOC(=O)/C(C)=C1\NC(C)(C)Cc2ccccc21	-1.2%	15.8µM*	3.4	-105.5*	0.2%	-5.2
CCN1CCN(c2oc(COc3ccc(OC)cc3)nc2C#N)CC1	.	?	.	-0.9	.	.
COC(=O)c1ccccc1NC(=S)NC(=O)c1ccc(C)cc1	-21.1%	35.5µM*	-17.1	-1.2	?	-19.4
Cc1ccc(C(=O)N2CCCCC2)cc1NC1=C(Cl)C(=O)N(Cc2ccccc2)C1=O	1.5%	201.5%	8.6	2.5	?	-25.4
O=C(O)c1ccccc1NS(=O)(=O)c1ccc2c(c1)OCCO2	.	-19.2%	-6.7	-0.8	0.5%	-19.0
O=C(NC1CCCc2c1[nH]c1ccccc21)c1cccs1 (stereo not drawn)	.	44.7µM*	.	.	.	.
CC1CCC(C(C)C)C(OC(=O)COC(=O)c2ccc(CSc3ccc(Cl)cc3)cc2)C1 (stereo not drawn)	.	?	.	3.2	.	.
CCN1CCN(CC(=O)Nc2oc3ccccc3c(=O)c2-c2ccc(OC)c(OC)c2)CC1	.	17.5%	.	-5.6	.	.
COc1ccc(NC(=O)CN2CCN(CC(=O)Nc3ccccc3Cl)CC2)cc1	13.5%	?	-21.4	-3.6	-13.6%	-85.5*
CCCCCCCOC(=O)Nc1ccc(C)cc1	.	10.3%	.	-0.2	.	.
CN(C)c1oc(/C=C/c2ccc(F)cc2)nc1C#N	4.0%	-3.1%	.	-2.7	.	.
COc1ccc(-c2nn(C)c(=O)c3ccccc23)cc1CNS(C)(=O)=O	-7.3%	-8.7%	31.4	-7.6	18.4µM*	-0.8
Cc1ccc2nc3c(cc(C(N)=S)c(=N)n3CCCOC(C)C)c(=O)n2c1	22.4µM*	?	-36.6	-0.6	11.1%	-6.9
Cc1cc(N/N=C/c2cccc(Cl)c2)nc(-n2nc(C)cc2C)n1	-1.5%	203.9%	2.5	-2.0	-20.8%	-28.8
COc1ccc(-c2nc(CSCC(=O)NCCC3=CCCCC3)c(C)o2)cc1OC	25.1µM*	45.8%	-1.1	-2.7	?	7.2
COc1ccc2c(c1)C(=O)N1[C@H]3c4cc(Cl)ccc4OC[C@@H]3[C@H](c3ccccc3)[C@]1(C)C(=O)N2	17.8µM*	-2.6%	-31.9	-9.8	?	-85.0*
Cc1sc2ccn(C)c(=O)c2c1C(=O)NCc1ccc(OC(C)C)cc1	.	-1.6%	.	.	.	.
Cc1ccc(C)c(Cn2ccn3nc(-c4ccc(F)cc4)c(CO)c3c2=O)c1	.	25.5%	.	.	.	.
COCCNC(=O)CSCc1nc(-c2ccc(SC)cc2)oc1C	25.1µM*	-5.3%	-7.3	4.7	17.4%	7.6
O=C1/C(=C/c2ccco2)CCc2ccccc21	0.6%	?	5.5	6.9	-9.1%	6.1
N#Cc1nc(-c2ccccc2Cl)oc1NCC1CCCO1 (stereo not drawn)	4.8%	?	-14.0	0.5	19.5%	-72.4*
